A word on the AC50: it is the concentration at which the activity in the assay is half-maximal.

Some compounds were tested as several samples or in several runs, with calls that do not always agree. Activity calls are given as the source filed them. How the source made its calls: active means hit-call score of the fitted dose curve at least 0.9, where 1 is the maximum; inactive means score below 0.9.

Data on 6 molecules can be found in PubChem BioAssay (EPA / NIEHS).

Assay [1] can be described thus: BSK_CASM3C_SRB: Viability Assessment in the BioMAP Diversity Plus: CASM3C Assay (AID 2283050).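 Further: cells exposed to compound for 24 h.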 The following applies: primary human coronary artery smooth muscle cells.
Read-out in assay [2]: Thrombomodulin, THBD (gene 7056)
Kind of assay: BSK_CASM3C_Thrombomodulin: BioMAP Diversity Plus: CASM3C Assay for Thrombomodulin Biomarker Activity (AID 2283051).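 Further: thrombomodulin protein level measured by ELISA 24 h after dosing.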 To be noted: primary human coronary artery smooth muscle cells; actives raise or lower the signal.

Read-out in assay [3]: Tissue Factor, F3 (gene 2152)
Kind of assay: BSK_CASM3C_TissueFactor: BioMAP Diversity Plus: CASM3C Assay for Tissue Factor Biomarker Activity (AID 2283052).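 Further: cell surface tissue factor protein level read by ELISA.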 To be noted: primary human coronary artery smooth muscle cells; actives raise or lower the signal.

Read-out in assay [4]: Interferon-gamma inducible Protein 10 (IP10), CXCL10 (gene 3627)
Kind of assay: BSK_hDFCGF_IP10: BioMAP Diversity Plus: hDFCGF Assay for Interferon-gamma inducible Protein 10 (IP10) Biomarker Activity (AID 2283053). The following applies: primary human foreskin fibroblasts; actives raise or lower the signal. Put shortly: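 Primary foreskin fibroblasts, human; 24 h compound exposure; IP-10 by ELISA; bidirectional fit vs DMSO.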

Read-out in assay [5]: Urokinase-type plasminogen activator receptor (uPAR), PLAUR (gene 5329)
As to the kind of experiment: BSK_CASM3C_uPAR: BioMAP Diversity Plus: CASM3C Assay for Urokinase-type plasminogen activator receptor (uPAR) Biomarker Activity (AID 2283054).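 Further: cell-surface uPAR protein level quantified by ELISA.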 To be noted: primary human coronary artery smooth muscle cells; actives raise or lower the signal.

Read-out in assay [6]: Vascular cell adhesion molecule 1 (VCAM1), VCAM1 (gene 7412)
Kind of assay: BSK_CASM3C_VCAM1: BioMAP Diversity Plus: CASM3C Assay for Vascular cell adhesion molecule 1 (VCAM1) Biomarker Activity (AID 2283055).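 Further: VCAM-1 protein level quantified by ELISA on the cells.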 To be noted: primary human coronary artery smooth muscle cells; actives raise or lower the signal.

Read-out in assay [7]: Collagen III, COL3A1 (gene 1281)
As to the kind of experiment: BSK_hDFCGF_CollagenIII: BioMAP Diversity Plus: hDFCGF Assay for Collagen III Biomarker Activity (AID 2283056). To be noted: primary human foreskin fibroblasts; actives raise or lower the signal. Put shortly:
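Cells: human foreskin fibroblasts, primary. Dosing followed by 24 h incubation, then ELISA for collagen III. Both increases and decreases scored relative to DMSO.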

Read-out in assay [8]: Epidermal growth factor receptor (EGFR), EGFR (gene 1956)
Kind of assay: BSK_hDFCGF_EGFR: BioMAP Diversity Plus: hDFCGF Assay for Epidermal growth factor receptor (EGFR) Biomarker Activity (AID 2283057). To be noted: primary human foreskin fibroblasts; actives raise or lower the signal. An outline of the steps: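 hDFCGF system, primary human foreskin fibroblasts; compound 24 h; EGFR measured by ELISA; DMSO = negative control/baseline; bidirectional fitting.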

Read-out in assay [9]: Interleukin-8 (IL8), CXCL8 (gene 3576)
As to the kind of experiment: BSK_hDFCGF_IL8: BioMAP Diversity Plus: hDFCGF Assay for Interleukin-8 (IL8) Biomarker Activity (AID 2283058). The following applies: primary human foreskin fibroblasts; actives raise or lower the signal. Put shortly: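 IL-8 levels from compound-treated primary human fibroblasts were read by ELISA at 24 h, with DMSO serving as baseline for bidirectional fitting.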

The nature of assay [10]: BSK_hDFCGF_Proliferation: Cell Proliferation Assessment in the BioMAP Diversity Plus: hDFCGF Assay (AID 2283059).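 Further: curves fitted for both rise and fall of signal versus DMSO baseline.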 The following applies: primary human foreskin fibroblasts. Put shortly: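 Steps: dose primary human dermal fibroblasts (foreskin); […] fix in 10% TCA; stain with 0.1% SRB; read 560 nm; fit gain or loss of signal against DMSO.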
Read-out in assay [11]: Macrophage colony-stimulating factor (MCSF), CSF1 (gene 1435)
Kind of assay: BSK_hDFCGF_MCSF: BioMAP Diversity Plus: hDFCGF Assay for Macrophage colony-stimulating factor (MCSF) Biomarker Activity (AID 2283060). The following applies: primary human foreskin fibroblasts; actives raise or lower the signal. Put shortly:
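M-CSF levels, determined by ELISA, are taken at 24 h after dosing human skin fibroblasts. Responses in either direction are fitted with DMSO serving as the baseline.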

Assay [12] is described as follows: BSK_hDFCGF_SRB: Viability Assessment in the BioMAP Diversity Plus: hDFCGF Assay (AID 2283061).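 Further: cells exposed to compound for 24 h before the read.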 To be noted: primary human foreskin fibroblasts. An outline of the steps: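 Cells were dosed with test chemical, cultured 24 h, fixed with 10% TCA, then stained with 0.1% SRB and read at 560 nm. The fibroblasts were human foreskin primary cells, and DMSO served as baseline.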

Read-out in assay [13]: TIMP metallopeptidase inhibitor 1 (TIMP1), TIMP1 (gene 7076)
Kind of assay: BSK_hDFCGF_TIMP1: BioMAP Diversity Plus: hDFCGF Assay for TIMP metallopeptidase inhibitor 1 (TIMP1) Biomarker Activity (AID 2283062). To be noted: primary human foreskin fibroblasts; actives raise or lower the signal. Put shortly:
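Fibroblasts from human foreskin are treated with test chemical and harvested at 24 h. TIMP-1 is quantified by ELISA, and gain or loss of signal is scored against DMSO.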

Read-out in assay [14]: Monokine induced gamma interferon (MIG), CXCL9 (gene 4283)
As to the kind of experiment: BSK_hDFCGF_MIG: BioMAP Diversity Plus: hDFCGF Assay for Monokine induced gamma interferon (MIG) Biomarker Activity (AID 2283063). To be noted: primary human foreskin fibroblasts; actives raise or lower the signal. An outline of the steps:
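MIG signal, determined by ELISA, reflects 24 h chemical exposure of human skin primary fibroblasts. DMSO serves as negative control and baseline.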

Read-out in assay [15]: Matrix Metallopeptidase 1 (MMP1), MMP1 (gene 4312)
Kind of assay: BSK_hDFCGF_MMP1: BioMAP Diversity Plus: hDFCGF Assay for Matrix Metallopeptidase 1 (MMP1) Biomarker Activity (AID 2283064). The following applies: primary human foreskin fibroblasts; actives raise or lower the signal. Put shortly:
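Primary human foreskin fibroblasts exposed to chemicals for 24 h; MMP1 measured by ELISA. Cytotoxicity tracked by SRB staining in parallel cultures; bidirectional fit relative to DMSO.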

Read-out in assay [16]: Vascular cell adhesion molecule 1 (VCAM1), VCAM1 (gene 7412)
Kind of assay: BSK_hDFCGF_VCAM1: BioMAP Diversity Plus: hDFCGF Assay for Vascular cell adhesion molecule 1 (VCAM1) Biomarker Activity (AID 2283065). To be noted: primary human foreskin fibroblasts; actives raise or lower the signal. Put shortly:
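Cells are dosed, cultured for 24 h, then VCAM-1 is quantified by ELISA; signal increases and decreases are both fitted relative to DMSO.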

Read-out in assay [17]: Interferon-gamma inducible Protein 10 (IP10), CXCL10 (gene 3627)
Kind of assay: BSK_KF3CT_IP10: BioMAP Diversity Plus: KF3CT Assay for Interferon-gamma inducible Protein 10 (IP10) Biomarker Activity (AID 2283068). To be noted: primary human keratinocytes with fibroblasts; actives raise or lower the signal. Put shortly: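 KF3CT co-culture (keratinocytes + foreskin fibroblasts), 24 h compound, IP-10 by ELISA; bidirectional fit vs DMSO baseline.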

Assay [18] in a line: BSK_KF3CT_SRB: Viability Assessment in the BioMAP Diversity Plus: KF3CT Assay (AID 2283069).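 Further: total protein by sulforhodamine B staining as a cytotoxicity measure; fitted for both signal gain and loss against DMSO baseline.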 To be noted: primary human keratinocytes with fibroblasts. Put shortly:
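Human keratinocyte and foreskin fibroblast co-culture exposed to chemical for 24 h. Total protein measured in parallel cultures by 0.1% sulforhodamine B staining after 10% TCA fixation, read at 560 nm; bidirectional fit relative to DMSO.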

Read-out in assay [19]: Plasminogen activator inhibitor-1 (PAI1), SERPINE1 (gene 5054)
As to the kind of experiment: BSK_hDFCGF_PAI1: BioMAP Diversity Plus: hDFCGF Assay for Plasminogen activator inhibitor-1 (PAI1) Biomarker Activity (AID 2283066). The following applies: primary human foreskin fibroblasts; actives raise or lower the signal. Put shortly:
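Primary dermal fibroblasts (human foreskin), hDFCGF system; compound 24 h; PAI-1 by ELISA; bidirectional fit vs DMSO control.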

Read-out in assay [20]: Intercellular Adhesion Molecule 1 (ICAM1), ICAM1 (gene 3383)
Kind of assay: BSK_KF3CT_ICAM1: BioMAP Diversity Plus: KF3CT Assay for Intercellular Adhesion Molecule 1 (ICAM1) Biomarker Activity (AID 2283067). The following applies: primary human keratinocytes with fibroblasts; actives raise or lower the signal. An outline of the steps:
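Dose the keratinocyte/fibroblast co-culture, wait 24 h, measure ICAM-1 by ELISA, then fit increases or decreases against DMSO. Cytotoxicity is checked in parallel cultures by SRB total-protein staining.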

As to `C#CCN1C(=O)COc2cc(F)c(N3C(=O)C4=C(CCCC4)C3=O)cc21`, the result in assay [1], in assay [2], in assay [3], in assay [4], in assay [5] and in assay [6] was inactive. The result in [7], in assay [8], in assay [9], in assay [10], in assay [11] and in assay [12] was inactive. Also, the result in [13], in assay [14], in [15], in assay [16], in assay [17] and in [18] was inactive.

Regarding `O=C(O)C(F)(F)C(F)(F)C(F)(F)C(F)(F)C(F)(F)C(F)(F)C(F)(F)F`, the result in assay [1], in [2], in assay [3], in assay [5], in [6] and in [7] was inactive. Moreover, the outcome in [8], in assay [9], in assay [10], in assay [11], in assay [12] and in assay [13] was inactive. Moreover, the outcome in assay [14], in assay [15], in assay [16], in assay [19], in assay [20] and in assay [17] was inactive. In addition, the outcome in assay [18] was inactive. The AC50 in [8] is 22.4 µM (active); in assay [10], 8.07 µM (active); in assay [12], 1.5 µM (active); in assay [14], 30 µM (active).

Regarding `CCOC1Oc2ccc(OS(C)(=O)=O)cc2C1(C)C` (centres undefined), the outcome in assay [1], in assay [2], in [3], in assay [5], in [6] and in [7] was inactive. The outcome in assay [8], in assay [9], in [10], in assay [11], in [12] and in [13] was inactive. The outcome in assay [14], in assay [15], in [16], in [19], in assay [17] and in assay [18] was inactive.

For the molecule `COC(=O)c1ccccc1S(=O)(=O)NC(=O)Nc1nc(C)nc(OC)n1`, the outcome in assay [1], in [2], in assay [3], in assay [5], in assay [6] and in assay [7] was inactive. For the same molecule, the result in assay [8], in assay [9], in assay [10], in assay [11], in [12] and in [13] was inactive. For the same molecule, the outcome in assay [14], in [15], in assay [16], in [19], in assay [17] and in assay [18] was inactive.

On to `Cc1cc(C)nc(NC(=O)NS(=O)(=O)c2ccccc2C(=O)OC2COC2)n1`, for which the outcome in [1], in [2], in assay [3], in assay [4], in assay [5] and in [6] was inactive. The outcome in assay [7], in assay [8], in assay [9], in assay [10], in assay [11] and in assay [12] was inactive. Besides, the result in assay [13], in assay [14], in assay [15], in assay [16], in [17] and in [18] was inactive.

Regarding `OCCOc1ccccc1`, the result in assay [1], in [2], in [3], in [5], in assay [6] and in [7] was inactive. Also, the result in assay [8], in assay [9], in assay [10], in assay [11], in [12] and in [13] was inactive. Also, the outcome in assay [14], in assay [15], in assay [16], in [19], in [20] and in [17] was inactive. The result in assay [18] was inactive.
